# In PubChem BioAssay (NCATS):
# Values without a mark were called inactive. The source made the active and inactive calls. No rule for the calls is given here.
# Tested on: HIV-1 nucleocapsid protein NCp7 (binding to TG oligonucleotide)
# Assay: HIV Nucleocapsid (AID 346);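 also: potency is for inhibitors that block NC binding and lower polarization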
# Conditions: HIV-1 NC / fluorescein-TGTGTGTG probe, fluorescence polarization
# How it was run: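 Inhibition of nucleocapsid binding to single-stranded 5'-TGTGTGTG probe (10 nM) was measured by fluorescence polarization after 1 hr at room temperature with 100 nM protein under high-salt, zinc-containing, reducing conditions.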
# Potency is read from the fitted curve at half-maximal effect.
row,SMILES,Potency
1,CC(C)CN1CCCC2(CCN(C(=O)c3cnccn3)CC2)C1,> 20 µM
2,COc1ccccc1CCn1c(=O)c(-c2ccc(F)cc2)nc2cncnc21,> 20 µM
3,Cc1noc(C)c1-c1ccc2ncnc(N(C)Cc3ccco3)c2c1,> 20 µM
4,COc1ccc(CNc2ccnc(-c3ccc(N(C)C)cc3)n2)c(OC)c1,> 20 µM
5,COc1cccc(Cn2c(=O)c(-c3cc(F)cc(F)c3)nc3cncnc32)c1,> 20 µM
6,COc1ccc(-n2c(=O)c(-c3ccc(F)cc3)nc3cnc(N4CCOCC4)nc32)cc1,> 20 µM
7,O=C(c1cnccn1)N1CCC[C@@]2(CCN(Cc3cc(C(F)(F)F)cc(C(F)(F)F)c3)C2)C1,> 20 µM
8,O=c1c(-c2ccccc2)nc2cnc(N3CCNCC3)nc2n1Cc1cccs1,> 20 µM
9,COc1cccc(-c2cncnc2N(C)Cc2ccco2)c1,> 20 µM
10,COc1ccc2[nH]cc(CCNc3ncnc4ccc(-c5ccccc5CN(C)C)cc34)c2c1,> 20 µM
11,N#Cc1cccc(NC(=O)N2CCCC3(CCN(C(=O)c4cnccn4)CC3)C2)c1,> 20 µM
12,CS(=O)(=O)N1CCC[C@@]2(CCN(c3ccncc3)C2)C1,> 20 µM
13,CN1CC[C@@]2(CCCN(C(=O)c3cccc(F)c3)C2)C1,> 20 µM
14,Cn1c(=O)c(CCc2ccccc2)nc2cnc(OCc3ccccc3)nc21,> 20 µM
15,CC(=O)N1CCC2(CCN(Cc3nccs3)CC2)CC1,> 20 µM
16,COCCn1c(=O)c(C)nc2cnc(N3CCNCC3)nc21,> 20 µM
17,O=c1c(-c2ccccc2)nc2cnc(Nc3ccccc3)nc2n1Cc1cccs1,> 20 µM
18,O=S(=O)(c1ccccc1)N1CCC2(CCN(C(c3ccccc3)c3ccccc3)CC2)CC1,> 20 µM
19,CN1CCN(c2ncc3ncc(=O)n(Cc4cccs4)c3n2)CC1,> 20 µM
20,Cn1cccc1C(=O)N1CCC2(CC1)CCN(c1ncccn1)CC2,> 20 µM

row,SMILES,Potency
1,Cn1cccc1C(=O)N1CCC2(CC1)CN(C(c1ccccc1)c1ccccc1)C2,> 20 µM
2,CCNc1ncc2nc(CCc3ccccc3)c(=O)n(C)c2n1,> 20 µM
3,N#CCCn1c(=O)c(-c2cccs2)nc2cnc(N3CCOCC3)nc21,4.26 µM (active)
4,COc1cccc(Cn2c(=O)c(-c3cccc(C#N)c3)nc3cnc(Nc4ccccc4)nc32)c1,0.198 µM (active)
5,CNc1ncncc1-c1ccccc1OC,> 20 µM
6,O=c1c(-c2cccs2)nc2cnc(Oc3ccccc3)nc2n1-c1ccccc1,> 4 µM
7,N#CCCn1c(=O)c(-c2cccc(C#N)c2)nc2cnc(Oc3cccc(Cl)c3)nc21,> 20 µM
8,Cc1cccc(CNc2nc(-c3cccnc3)nc3ccccc23)c1,> 20 µM
9,COc1ccc(C(=O)N2CCC3(CCCN(c4ccncc4)C3)CC2)cc1,> 20 µM
10,CN(C)Cc1ccccc1-c1ccc2ncnc(N3CCOCC3)c2c1,> 20 µM
11,CN1CCN(c2ncnc3ccc(-c4ccccc4Cl)cc23)CC1,> 20 µM
12,FC(F)(F)c1ccccc1-c1nccc(NCCN2CCOCC2)n1,> 20 µM
13,Cn1c(=O)c(-c2cc(F)cc(F)c2)nc2cnc(Oc3ccccc3)nc21,> 20 µM
14,O=c1c(-c2cccc(F)c2)nc2cncnc2n1Cc1ccc(F)cc1,> 20 µM
15,Cn1cc(-c2nc3cnc(Oc4ccccc4)nc3n(C)c2=O)c2ccccc21,> 20 µM
16,Cn1cccc1C(=O)N1CCC2(CCN(Cc3ccncc3)CC2)CC1,> 20 µM
17,CS(=O)(=O)Nc1cccc(-c2nccc(NCc3cccs3)n2)c1,> 20 µM
18,N#Cc1ccccc1-c1ccc2ncnc(NCc3ccccc3)c2c1,> 20 µM
19,CS(=O)(=O)N1CCC[C@@]2(CCN(Cc3ccccc3)C2)C1,> 20 µM
